According to PubChem BioAssay AID1159580 (chemical genetic matrix, 2015):
About 2,000 (36%) of roughly 5,500 compounds were called active. Inconclusive results (about 18%) are left out. Cut-off read from the data, not from the text of the source: active = normalized growth mostly below about 0.91 (no sharp cut-off); inconclusive = no clear call, values can overlap the other calls; inactive = mostly above about 0.92. The list shows a part of the results.

Test: chemical genetic growth profiling, strain panel (AID 1159580);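 note: tested at 20 µM; growth read once vehicle control cultures reached saturation at 30 °C; 1 = growth at the plate median or of vehicle wells; lower values mean less growth of the strain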
Settings: growth OD

Measured: normalized growth

CC(=O)OC(C)(C)[C@@H]1Cc2cc3ccc(=O)oc3cc2O1
inactive: S. cerevisiae deletion strains, locus YJR066W, strain TOR1, stronger effect = lower value 0.928 | S. cerevisiae deletion strains, locus YJR075W, strain HOC1, stronger effect = lower value 0.992 | S. cerevisiae deletion strains, locus YKL009W, strain mrt4, stronger effect = lower value 1.03 | S. cerevisiae deletion strains, locus YKL068W, stronger effect = lower value 1.01 | S. cerevisiae deletion strains, locus YKL085W, strain MDH1 (second series), stronger effect = lower value 0.998 | S. cerevisiae deletion strains, locus YKL085W, strain MDH1, stronger effect = lower value 0.998 | S. cerevisiae deletion strains, locus YKL160W, strain elf1, stronger effect = lower value 1.02 | S. cerevisiae deletion strains, locus YKL190W, strain CNB1, stronger effect = lower value 1.01 | S. cerevisiae deletion strains, locus YKR001C, strain vps1, stronger effect = lower value 1 | S. cerevisiae deletion strains, locus YKR026C, strain gcn3, stronger effect = lower value 0.957 | S. cerevisiae deletion strains, locus YKR091W, strain srl3, stronger effect = lower value 0.975 | S. cerevisiae deletion strains, locus YLL001W, strain dnm1, stronger effect = lower value 0.984 | S. cerevisiae deletion strains, locus YLL026W, stronger effect = lower value 0.97 | S. cerevisiae deletion strains, locus YLL041C, strain sdh2, stronger effect = lower value 0.984 | S. cerevisiae deletion strains, locus YLR027C, strain aat2, stronger effect = lower value 0.962 | S. cerevisiae deletion strains, locus YLR039C, strain RIC1, stronger effect = lower value 1.07 | S. cerevisiae deletion strains, locus YLR058C, strain SHM2, stronger effect = lower value 0.999 | S. cerevisiae deletion strains, locus YLR102C, strain apc9, stronger effect = lower value 1 | S. cerevisiae deletion strains, locus YLR113W, strain HOG1, stronger effect = lower value 1.04 | S. cerevisiae deletion strains, locus YLR221C, strain rsa3, stronger effect = lower value 1.01 | S. cerevisiae deletion strains, locus YLR258W, strain gsy2, stronger effect = lower value 0.951 | S. cerevisiae deletion strains, locus YLR262C, strain YPT6 (second series), stronger effect = lower value 1.01 | S. cerevisiae deletion strains, locus YLR262C, strain YPT6, stronger effect = lower value 1.07 | S. cerevisiae deletion strains, locus YLR268W, strain sec22, stronger effect = lower value 1.04 | S. cerevisiae deletion strains, locus YLR320W, strain mms22, stronger effect = lower value 0.956 | S. cerevisiae deletion strains, locus YLR330W, strain CHS5, stronger effect = lower value 1 | S. cerevisiae deletion strains, locus YLR342W, strain FKS1 (second series), stronger effect = lower value 0.994 | S. cerevisiae deletion strains, locus YLR342W, strain FKS1, stronger effect = lower value 0.969 | S. cerevisiae deletion strains, locus YLR357W, strain rsc2, stronger effect = lower value 0.971 | S. cerevisiae deletion strains, locus YLR370C, strain arc18, stronger effect = lower value 0.973 | S. cerevisiae deletion strains, locus YLR371W, strain rom2, stronger effect = lower value 1.03 | S. cerevisiae deletion strains, locus YLR384C, strain iki3, stronger effect = lower value 0.979 | S. cerevisiae deletion strains, locus YLR418C, strain cdc73, stronger effect = lower value 0.975 | S. cerevisiae deletion strains, locus YML016C, strain PPZ1, stronger effect = lower value 0.999 | S. cerevisiae deletion strains, locus YML032C, strain rad52, stronger effect = lower value 0.987 | S. cerevisiae deletion strains, locus YML120C, strain ndi1, stronger effect = lower value 0.99 | S. cerevisiae deletion strains, locus YML124C, strain tub3, stronger effect = lower value 0.994 | S. cerevisiae deletion strains, locus YMR058W, strain fet3, stronger effect = lower value 0.969 | S. cerevisiae deletion strains, locus YMR078C, strain ctf18, stronger effect = lower value 1.01 | S. cerevisiae deletion strains, locus YMR125W, strain sto1, stronger effect = lower value 0.941 | S. cerevisiae deletion strains, locus YMR129W, stronger effect = lower value 0.962 | S. cerevisiae deletion strains, locus YMR205C, strain PFK2, stronger effect = lower value 0.915 | S. cerevisiae deletion strains, locus YMR223W, strain ubp8, stronger effect = lower value 0.982 | S. cerevisiae deletion strains, locus YMR231W, strain pep5, stronger effect = lower value 0.968 | S. cerevisiae deletion strains, locus YMR263W, strain SAP30, stronger effect = lower value 0.997 | S. cerevisiae deletion strains, locus YMR307W, strain GAS1, stronger effect = lower value 1.03 | S. cerevisiae deletion strains, locus YNL067W, strain RPL9B, stronger effect = lower value 0.999 | S. cerevisiae deletion strains, locus YNL071W, strain lat1, stronger effect = lower value 0.985 | S. cerevisiae deletion strains, locus YNL183C, strain NPR1, stronger effect = lower value 0.983 | S. cerevisiae deletion strains, locus YNL209W, strain ssb2, stronger effect = lower value 0.975 | S. cerevisiae deletion strains, locus YNL233W, strain BNI4, stronger effect = lower value 0.988 | S. cerevisiae deletion strains, locus YNL248C, strain rpa49, stronger effect = lower value 1.02 | S. cerevisiae deletion strains, locus YNL250W, strain rad50, stronger effect = lower value 1.01 | S. cerevisiae deletion strains, locus YNL271C, strain bni1, stronger effect = lower value 1 | S. cerevisiae deletion strains, locus YNL298W, strain CLA4, stronger effect = lower value 1.01 | S. cerevisiae deletion strains, locus YNL307C, strain MCK1, stronger effect = lower value 1 | S. cerevisiae deletion strains, locus YNL322C, strain KRE1 (second series), stronger effect = lower value 0.951 | S. cerevisiae deletion strains, locus YNR049C, strain mso1, stronger effect = lower value 0.955 | S. cerevisiae deletion strains, locus YNR052C, strain pop2, stronger effect = lower value 1 | S. cerevisiae deletion strains, locus YOL012C, strain htz1 0.921 | S. cerevisiae deletion strains, locus YOL147C, strain pex11, stronger effect = lower value 0.997 | S. cerevisiae deletion strains, locus YOR001W, strain rrp6, stronger effect = lower value 1.01 | S. cerevisiae deletion strains, locus YOR061W, strain CKA2, stronger effect = lower value 1.01 | S. cerevisiae deletion strains, locus YOR069W, strain VPS5, stronger effect = lower value 1 | S. cerevisiae deletion strains, locus YOR070C, strain gyp1, stronger effect = lower value 0.995 | S. cerevisiae deletion strains, locus YOR080W, strain dia2, stronger effect = lower value 0.982 | S. cerevisiae deletion strains, locus YOR083W, strain WHI5, stronger effect = lower value 1.02 | S. cerevisiae deletion strains, locus YOR106W, strain vam3, stronger effect = lower value 1.02 | S. cerevisiae deletion strains, locus YOR136W, strain idh2, stronger effect = lower value 0.999 | S. cerevisiae deletion strains, locus YOR144C, strain elg1, stronger effect = lower value 1 | S. cerevisiae deletion strains, locus YOR184W, strain ser1, stronger effect = lower value 0.968 | S. cerevisiae deletion strains, locus YOR231W, strain MKK1, stronger effect = lower value 0.963 | S. cerevisiae deletion strains, locus YOR265W, strain rbl2, stronger effect = lower value 0.976 | S. cerevisiae deletion strains, locus YOR270C, strain vph1, stronger effect = lower value 0.935 | S. cerevisiae deletion strains, locus YOR290C, strain snf2, stronger effect = lower value 0.916 | S. cerevisiae deletion strains, locus YOR316C, strain cot1, stronger effect = lower value 0.995 | S. cerevisiae deletion strains, locus YPL051W, strain arl3, stronger effect = lower value 1 | S. cerevisiae deletion strains, locus YPL078C, strain atp4, stronger effect = lower value 0.993 | S. cerevisiae deletion strains, locus YPL106C, strain sse1, stronger effect = lower value 0.946 | S. cerevisiae deletion strains, locus YPL240C, strain hsp82, stronger effect = lower value 0.995 | S. cerevisiae deletion strains, locus YPL241C, strain CIN2, stronger effect = lower value 0.996 | S. cerevisiae deletion strains, locus YPL256C, strain CLN2, stronger effect = lower value 0.962 | S. cerevisiae deletion strains, locus YPR119W, strain clb2, stronger effect = lower value 1.02 | S. cerevisiae deletion strains, locus YPR141C, strain kar3, stronger effect = lower value 1 | S. cerevisiae deletion strains, locus YPR163C, strain tif3, stronger effect = lower value 1 | S. cerevisiae deletion strains, locus YPR167C, strain met16, stronger effect = lower value 1 | S. cerevisiae deletion strains, strain wtn01, stronger effect = lower value 1.01 | S. cerevisiae strains, strain wild type, stronger effect = lower value 1
